This is an account of results in PubChem BioAssay AID493036 (Sanford-Burnham Center for Chemical Genomics, 2011).

SMILES strings stand for the structures. Among all 330,000 compounds or so, about 560 (0.17%) were called active.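 The calls were made as follows: active = activation at or above 40% of the spot to cytoplasm intensity ratio, with at least 20 cells analyzed; inconclusive = wells under 20 cells, flagged as cytotoxic or low count; inactive = the rest.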 For the sample, actives were picked, then their nearest neighbours and some compounds at random.

A short description of experiment [1]: NTR1-driven beta-arrestin-GFP spot formation – imaging, U2OS cells, high content, primary screen (AID 493036).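 As to activation: 0% = DMSO without peptide and 100% = 100 nM NTR1 peptide.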 The note with it: agonist mode, measured here: cell count, cytotoxicity flag, at 20 µM.
In experiment [2] the target is Neurotensin receptor type 1 (Homo sapiens) (UniProt P30989). The description is as above. Conditions: agonist mode, at 20 µM, stronger effect = higher value.
Chain of Neurotensin receptor type 1 (Homo sapiens) (P30989 whole entry, looked up): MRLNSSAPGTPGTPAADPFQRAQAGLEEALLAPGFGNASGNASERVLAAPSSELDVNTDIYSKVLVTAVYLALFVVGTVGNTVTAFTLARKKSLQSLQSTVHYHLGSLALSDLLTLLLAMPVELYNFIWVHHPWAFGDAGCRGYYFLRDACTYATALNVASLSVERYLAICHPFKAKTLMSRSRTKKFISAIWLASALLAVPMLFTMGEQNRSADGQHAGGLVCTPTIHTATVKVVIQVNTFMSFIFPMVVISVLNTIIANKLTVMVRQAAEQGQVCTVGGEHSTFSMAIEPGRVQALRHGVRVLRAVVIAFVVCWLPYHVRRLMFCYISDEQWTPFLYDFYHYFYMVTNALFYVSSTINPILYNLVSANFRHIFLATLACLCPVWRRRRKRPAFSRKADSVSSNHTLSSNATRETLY

In the case of `CC(=O)c1cnn(-c2cc(Oc3ccc(F)cc3)ncn2)c1C`, the cell count in experiment [1] was 34 cells. The activation in experiment [2] is -1.1% (inactive).
The corresponding values for `CCN(CC(=O)Nc1ccc(OC)cc1)C(=O)c1ccc(=O)n(Cc2ccccc2)n1` are 54 cells and -0.5% (inactive).
Molecule `O=C(N/N=C/c1ccccn1)c1cccc(NC(=O)c2ccc(Cl)cc2)c1` yielded a cell count in experiment [1] of 56 cells. In addition, in experiment [2], the activation is 2.8% (inactive).
In experiment [1], `Cn1c(C(=O)O)ccc1S(=O)(=O)N(Cc1ccccc1)Cc1ccccc1` gave a cell count of 65 cells. Further, the activation in experiment [2] is 0.5% (inactive).
The corresponding values for `CCCCNc1c(-c2cccc(Sc3ccc(OC)cc3)c2)nc2ccccn12` are 60 cells and 42.5% (active).
`CC(=O)Nc1cccc(OCC(=O)/C=C2\N(C)c3ccccc3C2(C)C)c1` registered a cell count in experiment [1] of 29 cells. Besides, the activation in experiment [2] is 0.8% (inactive).
In the case of `Cc1ccc(N2C(=O)C(NC(=O)c3c(F)cccc3F)(C(F)(F)F)C3=C2CC(C)(C)CC3=O)cc1` (stereo not given), in experiment [1], the cell count is 69 cells. For the same molecule, the activation in experiment [2] is 4% (inactive).
In experiment [1], `Nc1nc(Nc2ccccc2F)nc(NC2CCCCC2)c1[N+](=O)[O-]` registered a cell count of 83 cells. Also, the activation in experiment [2] was 43.1% (active).
As for `[O-][n+]1onc2c1CCc1[nH]c(-c3ccccc3)nc1-2`, the cell count in experiment [1] came out at 66 cells. In addition, the activation in experiment [2] was -0.8% (inactive).
As for `CCCS(=O)(=O)N1CCC(C(=O)NCCc2ccc(OC)c(OC)c2)CC1`, in experiment [1], the cell count was 46 cells. Besides, in experiment [2], the activation is -0.4% (inactive).
Turning to `O=C(N[C@@H](Cc1ccccc1)C(=O)OCc1ccccc1)c1nc[nH]c1C(=O)NC1CCNCC1`, the cell count in experiment [1] was found to be 66 cells. In experiment [2], the activation was 4% (inactive).
`CN(C)CCNC(=O)C(C(=O)c1ccccc1)n1ccccc1=O` (stereo not given): in experiment [1], the cell count worked out at 94 cells. For the same molecule, in experiment [2], the activation is -1.5% (inactive).
Regarding `COC(=O)c1ccc(COC(=O)CNC(=O)c2cccc(OC)c2)o1`, the cell count in experiment [1] was 57 cells. Besides, the activation in experiment [2] is -0.3% (inactive).
For `COC(=O)C1=C(NC(=O)C(C)(C)C)CCS1`, in that order: 55 cells and -0.2% (inactive).
`O=C(O)c1cccc(N=NN2CCCCCC2)c1` gave a cell count in experiment [1] of 47 cells. In experiment [2], the activation was 0.2% (inactive).
The corresponding values for `CC(C)Cn1c(N)c(C(=O)NCc2cccs2)c2nc3ccccc3nc21` are 78 cells and 41.7% (active).
The corresponding values for `Cn1c(-c2ccc(C(=O)c3ccccc3)s2)nc2ccccc21` are 111 cells and -1.6% (inactive).
In experiment [1], `CC(=O)N1c2ccc(S(=O)(=O)N3CCC(C(=O)NC4CCCCC4C)CC3)cc2CC1C` (stereo not given) returned a cell count of 45 cells. Besides, the activation in experiment [2] was 2.5% (inactive).
The corresponding values for `FC(F)(F)c1cccc(-c2nc(COc3ccc(Cl)cc3Cl)no2)c1` are 40 cells and -2% (inactive).
The corresponding values for `N#CCSc1nc2c(c(=O)n1Cc1ccccc1)C1(CCCC1)Cc1ccccc1-2` are 47 cells and 3.2% (inactive).
For `COCCNC(=S)N/N=C/c1c(C)[nH]c2ccccc12`, in that order: 45 cells and 1.2% (inactive).
In experiment [1], `CC1(C(=O)N/N=C/c2cc3c(cc2Br)OCO3)CC1(Br)Br` (stereo not given) showed a cell count of 71 cells. Also, in experiment [2], the activation was 5.3% (inactive).
As for `O=C(NCc1ccco1)c1cnn2c(C(F)(F)F)cc(-c3ccco3)nc12`, in experiment [1], the cell count came out at 40 cells. In addition, the activation in experiment [2] is 8.2% (inactive).
For `CC(C)c1ccc(OCC(O)Cn2cnc3ccccc32)cc1` (stereo not given), in that order: 46 cells and 0.1% (inactive).
On to `Cc1cc(N(C)C)cc(C)[n+]1[O-]`, for which, in experiment [1], the cell count was found to be 38 cells. Further, the activation in experiment [2] is 0.3% (inactive).
In experiment [1], `O=c1oc2ccccc2cc1-c1cn(-c2ccccc2)c(=S)[nH]1` registered a cell count of 47 cells. Also, the activation in experiment [2] is 6.1% (inactive).
The corresponding values for `Cc1ccc(S(=O)(=O)N2CCOCC2)cc1C(=O)OC1CCCCC1=O` (stereo not given) are 30 cells and 0.7% (inactive).
The corresponding values for `CCCCCCSc1ccc(-c2nc3ccc(Cl)cn3c2NCc2ccccc2)cc1` are 65 cells and -1.8% (inactive).
For `Cc1nnc(-c2ccc(Oc3ccc(C)c(C)c3)c([N+](=O)[O-])c2)o1`, in that order: 52 cells and -0.2% (inactive).
The molecule `Cc1nnc(SCC(=O)N2c3ccccc3C(C)(c3ccc(Cl)cc3)CC2(C)C)s1` (stereo not given) displayed a cell count in experiment [1] of 47 cells. In experiment [2], the activation was 8.5% (inactive).
For `Cc1ccc(-n2c(SCC(=O)NCc3ccc4c(c3)OCO4)nnc2-c2cccnc2)c(C)c1`, in that order: 50 cells and -0.8% (inactive).
For `CCCCOc1ccc(C(=O)NCC(=O)OCC(=O)c2c(N)n(C)c(=O)n(C)c2=O)cc1`, in that order: 49 cells and -0.7% (inactive).
Molecule `Cc1cccc(-n2c(SCC(N)=O)nc3c(c2=O)C2(CCCCC2)Cc2ccccc2-3)c1` returned a cell count in experiment [1] of 62 cells. Besides, the activation in experiment [2] was 49.9% (active).
For `N#CC1(NC(=O)COc2ccc3oc4ccccc4c3c2)CCCCC1`, in that order: 33 cells and 0.8% (inactive).
The corresponding values for `CN1CCN(c2nc(Nc3ccc(O)cc3)nc3ccccc23)CC1` are 47 cells and 0.5% (inactive).
In turn, `O=C(CCC1CCN(C(=O)c2cccc(Cl)c2F)CC1)Nc1ccccc1` displayed a cell count in experiment [1] of 63 cells. The activation in experiment [2] is 0.6% (inactive).
In turn, `Nc1nc(NCC2CCCO2)nc(Nc2ccccc2F)c1[N+](=O)[O-]` (stereo not given) came in with a cell count in experiment [1] of 40 cells. Moreover, the activation in experiment [2] is 0.5% (inactive).
For `COc1ccnc(Oc2ccccc2)n1`, in that order: 45 cells and 3% (inactive).
Molecule `O=C(/C(=C/c1cccc(Cl)c1)c1nc2ccccc2[nH]1)c1ccccc1` returned a cell count in experiment [1] of 59 cells. Also, in experiment [2], the activation is 40.5% (active).
The corresponding values for `CCOC(=O)c1cnc(SCC(=O)Nc2ccccc2C(=O)OC)nc1N` are 88 cells and -1.8% (inactive).
